This is a sample that favours compounds with a hit; in the whole collection about 0.85% have one here.
TSHR antagonist: antagonists of human thyroid stimulating hormone receptor | TSHR-expressing cells, TSH-stimulated cAMP HTRF, 2 h; hits give low values | activity change, negative = inhibition, % at 11.5 µM | actives 0.2% (n = 330,000) | P16473 | AID 504810;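 active = activity change below a set negative limit, meaning inhibition stronger than a set level, cut at about -70% in these data; inconclusive = activity change between two set negative limits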; note: % is set by controls: 0 for no effect and ±100 for the full control effect
Target sequence (P16473 whole entry, looked up): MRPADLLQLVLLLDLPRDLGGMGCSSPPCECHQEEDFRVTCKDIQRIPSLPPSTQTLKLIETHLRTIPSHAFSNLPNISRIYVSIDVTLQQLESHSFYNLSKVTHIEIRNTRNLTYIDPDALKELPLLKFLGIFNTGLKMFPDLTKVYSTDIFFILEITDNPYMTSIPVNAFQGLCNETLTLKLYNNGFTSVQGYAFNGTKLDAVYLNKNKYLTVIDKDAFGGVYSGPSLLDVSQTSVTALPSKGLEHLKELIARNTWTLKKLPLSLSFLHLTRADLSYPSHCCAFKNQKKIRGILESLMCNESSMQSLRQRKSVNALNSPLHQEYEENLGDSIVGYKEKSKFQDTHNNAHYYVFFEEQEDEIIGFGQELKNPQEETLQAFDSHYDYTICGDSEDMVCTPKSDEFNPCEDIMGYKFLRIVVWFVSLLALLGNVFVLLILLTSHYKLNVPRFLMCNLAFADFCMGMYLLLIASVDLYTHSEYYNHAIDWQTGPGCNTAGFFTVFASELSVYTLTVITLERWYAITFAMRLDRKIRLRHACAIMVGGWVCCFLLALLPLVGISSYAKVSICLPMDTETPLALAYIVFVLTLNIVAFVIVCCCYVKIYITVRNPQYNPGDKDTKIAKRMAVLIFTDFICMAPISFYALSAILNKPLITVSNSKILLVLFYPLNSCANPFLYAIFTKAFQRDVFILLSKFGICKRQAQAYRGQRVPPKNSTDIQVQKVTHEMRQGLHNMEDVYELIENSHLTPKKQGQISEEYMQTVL
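TSHR-expressing cells, 200/well, pre-treated with compound, then stimulated with EC80 TSH (4nM final) for 2 hours at 37 deg C. cAMP measured by competitive HTRF: anti-cAMP cryptate antibody in lysis buffer plus cAMP-d2, read after 30 minutes at room temperature.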
Chronic BCR inh: inhibitors of chronic active B-cell receptor signaling | ABC-DLBCL IkBa-CBG/CBR reporter, luminescence ratio, 4 h | Potency, µM (titrated, usually from 46.1 µM), for inactives: top-dose activity change, negative = inhibition, actives largely listed as inhibitors | actives 0.05% (n = 340,000) | AID 493014; active = well fitted inhibition curve with a large enough effect in the signal ratio, with a control signal flat, not every such curve was filed as active; inconclusive = small, poorly fitted or top-dose-only effect, or effect the other way, or a change in a side signal; the % refers to the signal ratio;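 note: potency is the fitted concentration of half-maximal effect; plate controls were basal doxycycline-induced cells for no effect and cells given 10 µM MG132 for full effect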
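Doxycycline induced both beetle luciferases in TMD8 lymphoma cells; IKK-driven degradation limits the IkappaBalpha-fused green signal, while red luminescence normalises for cell number and nonspecific effects. Compounds tested up to 46 uM, 4 hrs.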
ASM inhibitor: blocks human secretory acid sphingomyelinase; P17405; placental ASM, HMU-PC fluorogenic substrate, 60 min; Potency, µM (top dose mostly 57.5 µM), for the others: top-dose activity change, negative = inhibition, most hits filed as inhibitors; actives 0.006% (n = 340,000); AID 504937; active = well fitted inhibition curve with a large enough effect; inconclusive = small, poorly fitted or top-dose-only effect; inactive = no such curve, though single readings can be large or run the other way; note: potency is the fitted concentration of half-maximal effect
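Human placenta-derived ASM enzyme was preincubated with compound for 10 minutes at room temperature, then given fluorogenic substrate HMU-PC0 (9 uM final) for 60 minutes at 37 °C; a pH 10 stop preceded fluorescence reading at Ex 386/Em 447 nm.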
Six1-Eya2 inh: Six1/Eya2 interaction inhibition; AlphaScreen GST-Six1/His-Eya2 binding, biochemical; hits give low values; actives 0.56% (n = 360,000); AID 651725; activity change, % (test concentration not listed); note: % is set by controls: 0 for no effect and ±100 for the full control effect
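AlphaScreen with GST-Six1 and His-Eya2 (5X mix: 250 nM and 500 nM), glutathione donor and nickel acceptor beads; buffer 50 mM Tris pH 8.0, 300 mM NaCl, 1 mM TCEP; 1 h at 37 C in the dark.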
CtBP-E1A inh: blocks the CtBP interaction with E1A | AlphaScreen GST-E1A/His-CtBP binding, 1536-well; hits give low values | activity change, % (test concentration not listed) | actives 0.49% (n = 340,000) | AID 651724; note: % is set by controls: 0 for no effect and ±100 for the full control effect
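Protein mix (5X: 125 nM each GST-E1A, His-CtBP) was incubated with pinned compound 2 h at 37 deg C in dark, in 50 mM Tris pH 8.0 buffer with 300 mM NaCl. Glutathione donor and nickel acceptor beads followed; AlphaScreen signal read after 1 h.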
Numbers without * were called inactive; ? = inconclusive; . = no result shown. Cut-off read from the data, not from the text of the source, unless noted: active = activity change below about -65%; inconclusive = mostly about -30% to -63%; inactive = weaker than that.

SMILES	TSHR antagonist	Chronic BCR inh	ASM inhibitor	Six1-Eya2 inh	CtBP-E1A inh
C/C(=N\NC(=O)c1cccc(Br)c1)c1ccccn1	-6.0	?	-2.9%	-90.0*	-2.7
COc1cccc(N2CCN(c3ncnc4c3[nH]c3ccc(F)cc34)CC2C)c1 (stereo not drawn)	-105.2*	?	-25.8%	?	-27.3
COc1ccc(C(=O)CSc2nnc(CNc3nc(-c4ccccc4)cs3)n2C)cc1	10.4	-0.7%	-18.6%	-70.9*	-69.9*
COCCCNC(=O)/C(C#N)=C/c1cccc(NC(=O)c2ccccc2Cl)c1	-6.3	?	-1.5%	-0.6	-1.8
CCCC(=O)NC(c1cccs1)c1cc(Cl)c2cccnc2c1O (stereo not drawn)	9.0	6.7%	-0.1%	?	-70.5*
COc1cc(/C=N/NC(=O)CCN2CCN(c3ccccc3)CC2)cc(OC)c1OC	5.2	-8.5%	2.1%	-82.5*	-80.5*
Cc1ccc2nc(NC(=O)c3ccccn3)sc2c1	-17.6	?	-1.6%	-72.6*	?
CC(=O)N1CN(CCCn2ccnc2)Cc2c1sc1c2CCCC1	5.3	?	9.2%	-6.5	-10.7
CN1/C(=C\C=Nc2ccc3ccccc3c2)C(C)(C)c2ccccc21	4.1	?	.	.	.
CCCCN(Cc1ccccc1)c1ncnc2nc[nH]c12	-70.3*	-1.0%	-2.4%	0.1	5.5
COc1ccc(CNC(=O)CCS(=O)(=O)c2cc3c(cc2Cl)NC(=O)CO3)cc1	-119.5*	0.1%	1.3%	4.8	-20.3
COCCNC(=S)N/N=C(\C)c1ccccc1OC	2.9	?	2.7%	-7.2	-11.3
O=C(Nc1ccccc1O)c1ccc(NC(=O)C2CC2)cc1	-2.5	?	-5.9%	-4.2	-9.9
CCN(CC)C(=O)c1sc2c(c1C)c(=O)n(-c1ccc(Cl)c(Cl)c1)c(=O)n2Cc1cc(=O)n2ccccc2n1	.	-3.1%	.	.	.
O=C(CSc1ccc(-c2ccco2)nn1)NCc1ccc(Cl)cc1	3.1	?	-4.1%	-0.4	-1.2
Cc1cccc(Cc2c(C)nc3nc(SCc4ccccc4C)nn3c2C)c1	.	22.7%	.	.	.
Oc1ccccc1/C=N/NC(=S)NC1CC2CCC1C2 (stereo not drawn)	8.3	?	245.7%	-85.0*	-84.4*
CCOC(=O)c1c(S(=O)(=O)N2CCC(C(=O)N3CCN(c4ccc(F)cc4)CC3)CC2)c(C)n(C)c1C	.	3.4%	.	.	.
Cc1ccc(C(=O)Oc2ccc([N+](=O)[O-])cc2)cc1S(=O)(=O)N1CCCCCC1	-3.5	8.1%	-3.0%	-84.7*	-3.6
O=C(Cc1ccc(-n2c(=O)c3ccccc3n(Cc3ccc(F)cc3)c2=O)cc1)NCC1CCCO1 (stereo not drawn)	17.9	8.2µM*	-2.7%	-6.0	4.0
Cc1ccc2nc(NC(=O)C3CCN(S(=O)(=O)c4cc([N+](=O)[O-])ccc4Cl)CC3)sc2c1	-41.9	?	-5.5%	-17.5	?
CCc1ccc2nc(N(Cc3cccnc3)C(=O)Cc3ccccc3)sc2c1	.	19.7%	.	.	.
CN(C)c1ccc(N=Nc2ccccc2C(=O)OCC(=O)NC2CCCC2)cc1	-0.1	?	?	-70.7*	-65.8*
Cc1ccsc1/C=N/n1c(-c2ccccn2)n[nH]c1=S	-7.2	0.5%	-3.9%	-78.1*	?
COc1cccc(/C=N/NC(=O)c2cc(-c3cccn3C)n[nH]2)c1O	-13.5	-6.3%	-6.2%	-89.8*	-89.9*
SMILES	TSHR antagonist	Chronic BCR inh	ASM inhibitor	Six1-Eya2 inh	CtBP-E1A inh
O=C(NCC1CCCO1)c1nn2c(C(F)(F)F)cc(-c3cccs3)nc2c1Cl (stereo not drawn)	18.9	-0.4%	21.1%	-9.5	19.4
Clc1ccc(OCc2nc(-c3ccccn3)no2)c(Br)c1	-19.7	-21.2%	-3.7%	-5.6	-0.7
Cc1cccc(Nc2ncnc3c2cnn3C)c1C	.	-29.3%	.	.	.
COc1ccc(-c2nn3c(C4CCCCC4)nnc3s2)cc1OC	33.5	14.1µM*	-3.3%	-0.5	-17.3
COc1cccc(/C=N/NC(=O)c2c(-c3ccccc3)noc2C)c1OC	.	.	-0.4%	-0.4	-0.3
Cc1cccc(C(=O)NC(=S)NNC(=O)c2ccccc2Cl)c1	5.5	?	-0.9%	-8.8	-3.2
CN(C)c1ccc(N=Nc2cccc3ccoc23)cc1	-15.5	?	-2.0%	-65.1*	.
CCN(CC)C(=O)Cn1c(=O)n(-c2ccc(OC)cc2OC)c(=O)c2c(C)c(C(=O)N(CC)CC)sc21	.	-10.1%	.	.	.
COc1ccc(O)c(/C=N/NC(=O)c2cccc(N3CCCC3=O)c2)c1	-4.5	1.6%	6.9%	?	?
CCc1c(C)sc(NC(=O)CC#N)c1C#N	3.6	?	7.5%	?	-67.0*
COc1ccc(C2=Nn3c(nnc3-c3ccccc3)SC2)cc1OC	4.8	?	1.7%	-29.2	-23.3
CC1=C(C(=O)OCC(Cl)(Cl)Cl)N2C(=O)C(NC(=O)Cc3ccccc3)C2SC1 (stereo not drawn)	-77.2*	?	-1.6%	-0.9	19.1
Cc1ccc(Nc2ncnc3c2cnn3-c2ccccc2)c(C)c1	.	13.5%	.	.	.
Cc1cccc(CCNC(=O)c2ccc3c(c2)N(Cc2ccccc2F)C(=O)c2ccccc2S3)c1	.	14.7%	.	.	.
COc1ccc(C)cc1NC(=O)c1ccccc1NS(=O)(=O)c1ccc(Cl)s1	-76.3*	?	-2.6%	-4.7	.
O=C(CN1C(=O)CCC1=O)Nc1nc(-c2ccccn2)cs1	7.1	?	2.0%	-87.6*	?
COC(=O)c1ccc(NC(=O)CSc2nn3c(=O)c(C)nnc3s2)cc1	10.9	?	-2.3%	-66.8*	-93.2*
Cc1ccc(C)n1-c1sccc1C(=O)O	-0.5	9.6%	-21.6%	-67.9*	-6.1
COc1cc2c(cc1OC)n(CC(=O)c1cc(C)ccc1C)c(=O)n1nc(CCn3nc(C)cc3C)nc21	.	-0.7%	.	.	.
CCC(=O)NC(c1ccc(OC)c(OC)c1)c1cc(Cl)c2cccnc2c1O (stereo not drawn)	12.5	-2.5%	-3.3%	-81.7*	-85.1*
Fc1ccc(-n2ncc3c(Nc4cccc(Cl)c4)ncnc32)cc1	.	11.3%	.	.	.
O=c1n(Cc2ccc([N+](=O)[O-])cc2)c2ccccc2c2nc(-c3ccccc3)nn12	.	10.6%	.	.	.
COc1ccc(NC(=S)N(CCCN2CCOCC2)C(C)c2cc3cccc(OC)c3o2)cc1 (stereo not drawn)	-75.9*	-11.4%	2.4%	-13.7	-4.4
O=[N+]([O-])c1ccc(-[n+]2nc(-c3ccccc3)nn2-c2ccccc2)cc1	6.3	?	-1.6%	-81.7*	-91.6*
N#Cc1ccccc1OCC(=O)Nc1nc(-c2ccccn2)cs1	.	.	.	-82.6*	?
Cc1ccc2nc(SC(Cc3cc(Cl)ccc3Cl)C(=O)O)[nH]c2c1 (stereo not drawn)	.	20.6%	.	.	.
CC(=NNC(=S)N1CCCCCC1)c1cccc2cccnc12	.	.	-11.7%	?	-89.7*
Cc1cc2c(=Cc3ccc(N(C)C)cc3)c3ccccc3n2[n+]1C	.	.	?	0.0	-66.2*

Compound activity from PubChem.
